The values that follow come from PubChem BioAssay (NCI).

Test systems include DU-145 prostate; K-562 leukemia; MALME-3M melanoma; MDA-MB-231 breast; RXF 393 renal; SF-268 CNS; SF-295 CNS; SF-539 CNS; UACC-257 melanoma; M14 melanoma.
Common to all, as to test: NCI-60 one-dose screen, 48 h (100 = growth as untreated, 0 = no growth, -100 = all killed)
Settings in all cases: 10 µM unless noted

The panel holds about 83,000 compounds, 20% with a hit somewhere; the sample as a whole holds those more often.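 Negative percent growth values reflect cell death: -40 means 40% of the cells present at the start died, and -100 means all died.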 A number with no mark means an inactive call. The source made the active and inactive calls. Rule for the calls: active = growth percent below 10; inactive = the rest.

Turning to `CC(=O)N(N=O)c1ccc([N+](=O)[O-])cc1Cl`, the growth with DU-145 prostate was 82.2%; in the assay with K-562 leukemia, 49.5%; in the assay on MALME-3M melanoma, 58.9%; in the assay on MDA-MB-231 breast, 58.9%; with RXF 393 renal, 83.9%; in the assay on SF-268 CNS, 78.5%. Besides, the growth in the assay on SF-295 CNS was 66.9%; in the assay on SF-539 CNS, 72.7%; in the assay with UACC-257 melanoma, 45.4%; in the assay on M14 melanoma, 64.6%.
Turning to `C=C(NC(=O)[C@H](C(C)C)N(C)c1cccc2[nH]ccc12)C(=O)OC`, the growth in the assay with DU-145 prostate was 100%; in the assay on K-562 leukemia, 89.4%; in the assay on MALME-3M melanoma, 92.8%; in the assay on MDA-MB-231 breast, 109%; with RXF 393 renal it was 106%; in the assay with SF-268 CNS it was 101%. Moreover, the growth with SF-295 CNS was 101%; in the assay on SF-539 CNS, 117%; with UACC-257 melanoma it was 96.9%; in the assay on M14 melanoma, 94.9%.
As for `CCC(C)C1NC(=O)C(CC(C)C)NC(=O)C(C)NC(=O)C(C(C)C)NC(=O)C(CCCCN)NC(=O)C(CC(C)C)NC(=O)C(C(C)C)NC(=O)[C@H](C)NC(=O)C(C(C)CC)NC(=O)C(CCCN=C(N)N)NC(=O)C(CCCCN)NC(=O)C(CCCN=C(N)N)NC(=O)C(CCCCN)NC(=O)C([C@H](C)CC)NC(=O)C(CCCCN)NC1=O` (stereo not given in full), the growth in the assay on DU-145 prostate was 23.8%; with K-562 leukemia it was 8.83% (active); in the assay with MALME-3M melanoma, 15.2%; in the assay with MDA-MB-231 breast, -0.693% (active); in the assay on RXF 393 renal, 33%; with SF-268 CNS, 20.3%. The growth in the assay on SF-295 CNS was 21.4%; in the assay on SF-539 CNS, 67.2%; in the assay on UACC-257 melanoma it was 1.31% (active); in the assay on M14 melanoma, 17.7%.
Consider `CC(=O)OC1CC2C3CCC4C[C@@H](NC(=O)C=C(C)C)CC[C@]4(C)C3CC[C@]2(C)[C@H]1C(C)N(C)C` (stereo not given in full), for which the growth in the assay with DU-145 prostate was 31.6%; in the assay on K-562 leukemia, -37.5% (active); in the assay with MALME-3M melanoma, -54% (active); in the assay on MDA-MB-231 breast it was -36.1% (active); with RXF 393 renal it was -64.6% (active); in the assay on SF-268 CNS, -63% (active). The growth with SF-295 CNS is -37.6% (active); in the assay on SF-539 CNS, -76.5% (active); in the assay with UACC-257 melanoma it was -58.4% (active); in the assay with M14 melanoma, -59.9% (active).
Consider `CC(C)CCCCCOC(=O)c1ccccc1SSc1ccccc1C(=O)OCCCCCC(C)C`, for which the growth with DU-145 prostate was 112%; in the assay with K-562 leukemia it was 96.3%; in the assay on MALME-3M melanoma it was 110%; in the assay on MDA-MB-231 breast, 99.5%; in the assay with RXF 393 renal, 120%; in the assay on SF-268 CNS, 110%. The growth is 105% with SF-295 CNS, 99.4% in the assay with SF-539 CNS, 102% in the assay on UACC-257 melanoma and 104% with M14 melanoma.
In the case of `COC(=O)c1ccc(C(=Nc2ccc(N(C)C(=O)CN3CCN(C)CC3)cc2)c2c(O)[nH]c3ccc(C(=O)OC)cc23)cc1`, the growth with DU-145 prostate was 38.2%; in the assay on K-562 leukemia it was 7.19% (active); in the assay with MALME-3M melanoma, -14.7% (active); in the assay on MDA-MB-231 breast, 49.2%; in the assay on RXF 393 renal it was 17.7%; in the assay on SF-268 CNS, 32.8%. Besides, the growth was 44.4% in the assay on SF-295 CNS, 23.3% in the assay on SF-539 CNS, 67.7% with UACC-257 melanoma and 28.7% in the assay on M14 melanoma.
Consider `CCOC(=O)c1sc(NS(=O)(=O)c2ccccc2)nc1C`, for which the growth was 145% in the assay with DU-145 prostate; 144% in the assay with K-562 leukemia; 120% in the assay on MALME-3M melanoma; 107% with MDA-MB-231 breast; 114% in the assay on RXF 393 renal; 114% in the assay on SF-268 CNS. The growth was 133% in the assay with SF-295 CNS, 101% in the assay with SF-539 CNS, 110% with UACC-257 melanoma and 107% in the assay with M14 melanoma.
Turning to `CCCCCCCCCC[N+](C)(C)N`, the growth in the assay on DU-145 prostate is 111%; in the assay on K-562 leukemia, 71.6%; in the assay with MALME-3M melanoma, 95%; in the assay on MDA-MB-231 breast, 101%; in the assay with RXF 393 renal it was 81.8%; in the assay on SF-268 CNS, 98.6%. For the same molecule, the growth is 98.4% in the assay with SF-295 CNS, 89.1% in the assay on SF-539 CNS, 94.7% in the assay on UACC-257 melanoma and 105% in the assay with M14 melanoma.
On to `CCOC(=O)CSSCC(=O)OCC`, for which the growth in the assay on DU-145 prostate was 106%; in the assay with K-562 leukemia, 101%; in the assay on MALME-3M melanoma, 112%; in the assay on MDA-MB-231 breast it was 107%; in the assay with RXF 393 renal, 128%; with SF-268 CNS, 104%. For the same molecule, the growth is 100% in the assay on SF-295 CNS, 95.9% with SF-539 CNS, 94.1% in the assay on UACC-257 melanoma and 119% with M14 melanoma.
Take `COC(=O)c1ccc2[nH]c(O)c(C(=Nc3ccc(N(C)C(=O)CN4CCN(C)CC4)cc3)c3ccc(C)cc3)c2c1`: the growth with DU-145 prostate was -14.2% (active); in the assay on K-562 leukemia, -32.9% (active); with MALME-3M melanoma it was -94.6% (active); in the assay on MDA-MB-231 breast, -22.9% (active); in the assay on RXF 393 renal it was -98.2% (active); with SF-268 CNS, 5.16% (active). In addition, the growth in the assay on SF-295 CNS is 1.13% (active); in the assay on SF-539 CNS, -96.1% (active); in the assay with UACC-257 melanoma, -59.4% (active); in the assay on M14 melanoma it was -83.7% (active).
For the molecule `CCCCCCCCCCCC(=O)OC(C)C(=O)Nc1ccccc1` (stereo not given), the growth in the assay with DU-145 prostate was 106%; in the assay with K-562 leukemia, 97.7%; in the assay on MALME-3M melanoma it was 96.3%; in the assay with MDA-MB-231 breast, 109%; with RXF 393 renal, 117%; in the assay with SF-268 CNS, 102%. Also, the growth with SF-295 CNS is 85.7%; with SF-539 CNS it was 98.9%; in the assay with UACC-257 melanoma, 99.7%; with M14 melanoma it was 96.9%.
As to `CC[C@H](Nc1ncnc2nc[nH]c12)c1nc2cccc(NCc3ccc(C(=O)NO)nc3)c2c(=O)n1-c1ccccc1`, the growth is 67% in the assay with DU-145 prostate; 10.5% in the assay with K-562 leukemia; 62.3% in the assay with MALME-3M melanoma; 50.6% in the assay on MDA-MB-231 breast; 27.8% in the assay with RXF 393 renal; 35.9% with SF-268 CNS. Besides, the growth is 80.9% with SF-295 CNS, 10.9% in the assay with SF-539 CNS, 56.3% in the assay on UACC-257 melanoma and 68.5% in the assay with M14 melanoma.
`CC(=O)NCCN`: the growth in the assay with DU-145 prostate is 116%; with K-562 leukemia, 101%; in the assay with MALME-3M melanoma, 100%; with MDA-MB-231 breast, 101%; in the assay on RXF 393 renal, 90.1%; in the assay on SF-268 CNS, 108%. In addition, the growth in the assay with SF-295 CNS was 101%; in the assay on SF-539 CNS, 94.9%; with UACC-257 melanoma, 86.9%; in the assay with M14 melanoma, 108%.
